Screening data from PubChem.
Hits are enriched below; roughly 2.8% of the tested compounds scored in any of these assays.
Pol eta inh: qHTS for Inhibitors of Polymerase Eta. recombinant Pol eta, fluorescent DNA replication assay. DNA polymerase eta (Homo sapiens), Q9Y253. actives 1.2% (n = 390,000). Potency, µM (highest dose often 114 µM), without a hit: top-dose activity change, negative = inhibition, hits mostly inhibitors; further: potency means the concentration at half of the fitted maximal effect; on the % scale 0 is the no-effect control and ±100 the full control effect
Target sequence (Q9Y253 whole entry, looked up): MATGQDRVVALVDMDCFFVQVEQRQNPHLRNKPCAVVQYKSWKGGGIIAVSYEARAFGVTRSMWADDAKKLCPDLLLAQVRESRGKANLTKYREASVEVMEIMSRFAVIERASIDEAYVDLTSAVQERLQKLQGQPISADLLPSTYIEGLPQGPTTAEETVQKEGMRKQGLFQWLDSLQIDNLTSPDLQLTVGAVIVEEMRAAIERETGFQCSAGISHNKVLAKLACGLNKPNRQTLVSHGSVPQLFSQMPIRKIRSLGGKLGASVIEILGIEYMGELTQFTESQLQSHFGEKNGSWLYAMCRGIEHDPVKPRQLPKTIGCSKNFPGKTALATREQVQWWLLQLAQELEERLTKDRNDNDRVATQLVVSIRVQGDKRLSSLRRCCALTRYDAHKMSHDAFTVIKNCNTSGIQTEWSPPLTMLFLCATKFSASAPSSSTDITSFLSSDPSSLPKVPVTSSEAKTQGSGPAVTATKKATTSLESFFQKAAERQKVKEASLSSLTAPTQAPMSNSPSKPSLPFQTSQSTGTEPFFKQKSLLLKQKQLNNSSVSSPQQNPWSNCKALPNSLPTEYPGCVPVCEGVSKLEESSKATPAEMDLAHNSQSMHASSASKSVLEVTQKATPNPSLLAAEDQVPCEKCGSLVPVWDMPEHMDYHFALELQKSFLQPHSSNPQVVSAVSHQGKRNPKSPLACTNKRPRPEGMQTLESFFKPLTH
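Pol eta (10 nM) was preincubated with compounds for 15 min at room temperature, after which fluorescent replication substrate (50 nM final) was added to start the reaction. Fluorescence was read kinetically at 0 and 10 min.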
WRN helicase inh: qHTS for Inhibitors of WRN Helicase. Bifunctional 3'-5' exonuclease/ATP-dependent helicase WRN (Homo sapiens), Q14191. WRN helicase unwinding, fluorescent forked duplex, kinetic. Potency, µM (doses to about 114 µM), without a hit: at the top dose activity change, negative = inhibition, most hits filed as inhibitors. actives 0.46% (n = 360,000). AID 651768, 2012; further: potency means the concentration at half of the fitted maximal effect; on the % scale 0 is the no-effect control and ±100 the full control effect; nearly all actives have a fitted effect of over 55% in size
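WRN at 20 nM final was preincubated with compound for 15 min at room temperature; reaction started with 100 nM forked duplex oligonucleotide carrying fluorophore and quencher plus 2 mM ATP (final). Unwinding followed kinetically by red fluorescence (ex 525/em 598 nm).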
Pol iota inh: qHTS for Inhibitors of Polymerase Iota. DNA polymerase iota (Homo sapiens), Q9UNA4. Pol iota fluorescent replication assay, 10 min. Potency, µM (highest dose often 115 µM), for inactives: at the top dose activity, negative = inhibition, actives largely listed as inhibitors. actives 1% (n = 390,000). AID 588590, 2011; further: potency means the concentration at half of the fitted maximal effect
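Fluorescent replication assay read twice, at 0 min and 10 min after adding 50 nM (final) substrate. Enzyme (10 nM) and compounds were first incubated 15 min at room temperature; enzyme-free buffer wells were negative controls.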
POLK inh: qHTS for Inhibitors of Polymerase Kappa. DNA polymerase kappa (Homo sapiens), Q9UBT6. purified Pol kappa, fluorescent DNA synthesis assay, 10 min. Potency, µM (series often up to 107 µM), inactives show at the top dose activity, negative = inhibition, hits mostly inhibitors. actives 0.53% (n = 400,000); further: potency means the concentration at half of the fitted maximal effect; on the % scale 0 is the no-effect control and ±100 the full control effect
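50 nM final substrate added after 15 min RT preincubation of 10 nM Pol kappa with compound; fluorescence read at 0 and 10 min.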
POLB inh: qHTS Assay for Inhibitors of DNA Polymerase Beta | Potency, µM (highest dose often 114 µM), inactives show at the highest dose activity change, negative = inhibition, most hits filed as inhibitors | Pol beta primer extension/strand displacement, fluorescence kinetic | AID 485314, 2010 | actives 1.3% (n = 340,000); further: potency means the concentration at half of the fitted maximal effect; on the % scale 0 is the no-effect control and ±100 the full control effect
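10 nM enzyme + cpd, 15 min RT; start with substrate 50 nM final; read 0 min and after 10 min RT. Corrected, normalized data; 4-parameter Hill curve fit.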
PI5P4Ka inh: qHTS for Inhibitors of phosphatidylinositol 5-phosphate 4-kinase (PI5P4K); Phosphatidylinositol 5-phosphate 4-kinase type-2 alpha (Homo sapiens), P48426; PI5P4Kalpha enzyme, ADP-Glo luminescence, 60 min; hits give low values; actives 1.2% (n = 330,000); max response, %; active means max response of -50% or lower; inconclusive means between -30% and -50%; inactive means -30% or higher; further: value at the top dose of about 77 µM; on the % scale 0 is the no-effect control and ±100 the full control effect
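Enzyme plus substrate dispensed, test compounds pinned in, then ATP (5 microM final) added. After 60 min at RT, ADP-Glo reagent 1 for 45 min and reagent 2 for 30 min preceded luminescence imaging.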
An asterisk follows results filed as active; ? = inconclusive; · = no result given; ! = not active in a repeat; [ ] = remark or other dose. Unless noted, the call rests on the fitted dose curve; in most records, active means well fitted curve in the direction sought with a large enough effect; inconclusive means small, poorly fitted or top-dose-only effect, or another doubt; inactive means no such curve, though single readings can be large; an effect the other way counts as inactive or inconclusive.

SMILES	Pol eta inh	WRN helicase inh	Pol iota inh	POLK inh	POLB inh	PI5P4Ka inh
COc1ccc(-c2nc(-c3cccs3)c(-c3cccs3)[nH]2)cc1OC	-13.3%	2.8%[57.1 µM]	-7.8%	-23.0%	89.1µM*	-3.5
Cc1cc(C)cc(NC(=O)Nc2ccc(NC(=O)c3ccccc3O)cc2)c1	-15.9%	-3.5%	0.1%	-9.6%	35.5µM*	-3.9
Cn1c(=O)c2c(ncn2CC(=O)OCC(=O)c2ccc(Br)cc2)n(C)c1=O	-10.0%	-2.5%	·	·	·	-57.2*
O=C(N/N=C/c1cccnc1)c1ccccc1Cl	-8.5%	-7.8%	?	-4.5%	-29.0%	-0.1
CN(C)/C=C1\SC(=S)N(c2ccc(F)cc2)C1=O	-9.6%	-8.3%	-4.9%	-8.2%	1.1%	-6.0
CCOC(=O)CCCN1CC(O)=C(c2nc(-c3ccc(Cl)cc3)cs2)C1=N	-8.7%	-2.5%	105.9%	-18.7%	-28.1%	-12.2
O=C1OC2(CCCCC2)CC2=C1C1O[C@](c3ccsc3)(Cc3c1ccc1ccccc31)O2	·	·	·	·	10µM*	·
Cc1ccc(-n2c(O)c(C=Nc3ccccc3-c3n[nH]c(=S)[nH]c3=O)c3ccccc3c2=O)c(C)c1	?	0.4%	44.7µM*	?	89.1µM*	-19.7
CCOc1ccc2[nH]c3c(NCCN(C)C)ncnc3c2c1	·	·	·	·	56.2µM*	·
O=C(N/N=C1\CCCc2oc(C(=O)O)cc21)c1ccccc1	3.0%	-11.0%	-6.1%	-11.3%	9.0%	-1.7
O=C1C=C(c2ccc(C(=O)O)c(Cl)c2)C[C@@H](c2ccc3c(c2)OCO3)C1	50.1µM*	-2.5%[11.6 µM]	?	?	·	?
N/C(=N\OS(=O)(=O)c1ccccc1)c1cccnc1	-10.1%	-2.3%	-1.1%	-7.1%	26.8%	-0.4
Cc1coc2cc3oc(=O)c(CCC(=O)NCCN4CCOCC4)c(C)c3cc12	-5.5%	6.8%	89.1µM*	?	-1.6%	-6.8
O=C1NC(=S)N/C1=C/c1cccc([N+](=O)[O-])c1O	?	-17.6%	6.1%	-13.2%	-13.8%	-89.1*
N#CC(=Cc1ccc(-c2ccccc2)cc1)C(=O)c1ccccc1	·	-15.5%[57.1 µM]	·	·	·	-1.0
CC(C)OC(=O)c1ccc(NCc2cc(O)ccc2O)cc1	-24.4%	-10.8%	-2.2%	-18.7%	·	-16.4
CN1CCN(S(=O)(=O)c2ccc(NC(=S)NC(=O)c3ccccc3)cc2)CC1	-2.9%	-6.0%	1.2%	0.3%	1.2%	-14.8
CCOC(=O)C[n+]1c(C)sc2ccc(OC)cc21	-13.1%	50.1µM*	?	0.6%	20.6%	-21.6
Cc1nn(Cc2ccc(Cl)cc2)c(C)c1NC(=O)c1cc(-c2ccco2)on1	6.1%	-4.1%	-22.0%	-29.8%	0.6%	-22.3
Cc1ccc2oc3c(c(=O)c2c1)C(c1ccccc1F)N(CCCN(C)C)C3=O (centres undefined)	-12.5%	·	-15.6%	-9.2%	14.9%	·
O=C1c2cccc3c(O)ccc(c23)C(=O)N1Cc1ccco1	31.6µM*	?	20µM*	?	?	?
COc1ccc(/C=C2/SC(=S)N(NS(=O)(=O)c3ccccc3)C2=O)cc1	89.1µM*	?	75.7%	-15.8%	2.8%	?
Cc1ccc2oc(-c3ccc(NC(=O)c4ccncc4)cc3O)nc2c1	11.3%	2.4%[57.1 µM]	76.1%	-10.7%	?	-7.3
COc1ccc(NC(=O)[C@@H](c2ccccc2)N2Cc3ccccc3C2=O)cc1OC	-17.9%	·	3.5%	-4.7%	-23.0%	·
Cc1ccccc1NC(=O)/C(C#N)=C/c1ccc[nH]1	-4.6%	6.4%	28.2%	-3.0%	22.4%	0.2
SMILES	Pol eta inh	WRN helicase inh	Pol iota inh	POLK inh	POLB inh	PI5P4Ka inh
CN(C)S(=O)(=O)c1ccc(NC(=O)Cc2ccc(S(=O)(=O)N3CCOCC3)s2)cc1	56.2µM*	-0.4%[11.6 µM]	?	?	?	?
Cc1cccc(N2C(=O)/C(=C\c3ccc(C(=O)O)cc3)c3ccccc3C2=O)c1	44.7µM*	-2.9%	46.4%	-19.4%	-7.4%	-2.3
Cc1c(CC(=O)N2CCN(C(=O)C3COc4ccccc4O3)CC2)c(=O)oc2cc(O)c(Cl)cc12 (centres undefined)	?	-10.1%	21.6%	-15.8%	-11.2%	-50.7*
C[C@H](NC(=O)/C(C#N)=C/c1ccc(O)c(O)c1)c1ccccc1	22.4µM*	·	?	?	5.5%[57.1 µM]	·
O=C1NN(c2ccc(F)cc2)C(=O)/C1=C/c1cccs1	13.3%	-3.2%	70.9%	-29.0%	1.7%	-11.4
O=C1NCCN(Cc2ccc(F)cc2)C1=O	-20.4%	·	30.4%	-15.4%[60.1 µM]	-13.4%	·
O=C(NCc1ccco1)c1nn2c(C(F)(F)F)cc(-c3cccs3)nc2c1Br	-15.3%	-37.9%	5.1%	-9.6%	89.1µM*	-10.9
CC1CCCN(c2ncnc3c2nc2n3CCCCC2)C1 (centres undefined)	-11.4%	·	-9.8%	-2.3%	1.0%	·
COC(=O)C1=C(O)/C(=C\c2ccc(CNC(=O)C(=O)Nc3ccc(C)c(C)c3)o2)N=C1C	22.4µM*	-13.5%[11.6 µM]	?	-25.7%	?	?
Cc1cc2nc(-c3cc(NC(=O)c4cc5ccccc5o4)ccc3Cl)oc2cc1C	-9.8%	·	-19.8%	1.0%	-18.3%	·
O=C(NCc1ccco1)c1ccccc1F	22.4µM*	-23.0%[57.1 µM]	?	-28.9%	?	-18.9
O=C(Nc1cccc(F)c1)c1ccc(-c2ccccc2)s1	3.3%	·	-0.3%	1.7%	26.5%	·
